The values that follow come from PubChem BioAssay (NCI).

Some test systems named below: EKVX NSCLC; SN12C renal; UO-31 renal; TK-10 renal; ACHN renal; CAKI-1 renal; A498 renal; CCRF-CEM leukemia; MOLT-4 leukemia; SR leukemia.
Holding throughout (test): NCI-60 one-dose screen, 48 h (100 = growth as untreated, 0 = no growth, -100 = all killed)
Common to all, as to conditions: 10 µM unless noted

Compounds without any hit were thinned out: in the full panel of roughly 83,000, 20% have a hit.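 The endpoint reported here, percent growth, reads 100 for growth as untreated, 0 for no net growth and -100 for all cells dead.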 Values without a mark were called inactive. Calls of active or inactive are those of the source. Rule for the calls: active = growth percent below 10; inactive = the rest.

For the compound `O=C(/C=C/c1ccc(F)cc1)c1ccc(Nc2nc(NCCO)nc(Nc3ccc(Cl)cc3)n2)cc1`, the growth is 67.7% in the experiment on EKVX NSCLC; 94% with SN12C renal; 70.7% in the experiment with UO-31 renal; 93.4% in the experiment with TK-10 renal; 70.8% in the experiment on ACHN renal; 73.6% with CAKI-1 renal. Further, the figures for the growth in the experiment on A498 renal, in the experiment with CCRF-CEM leukemia and in the experiment on MOLT-4 leukemia were 70.4%, 60.5% and 57.9%, respectively.

With `O=C(c1ccccc1)N(C(=S)NCCc1ccc(Cl)cc1)c1ccccc1`, the growth in the experiment with EKVX NSCLC is 96.3%; with SN12C renal it was 110%; with UO-31 renal, 80%; in the experiment with TK-10 renal, 82.5%; with ACHN renal it was 108%; in the experiment on CAKI-1 renal, 93.2%. In addition, the values for the growth in the experiment with A498 renal, with CCRF-CEM leukemia and in the experiment on MOLT-4 leukemia were 95.3%, 61.3% and 47.6%, respectively.

For the compound `COc1cc2nc(NC3CCC3)nc(NC3CCN(C(C)C)CC3)c2cc1OC`, the growth with EKVX NSCLC was 83.5%; with SN12C renal, 92.2%; in the experiment on UO-31 renal, 80.6%; in the experiment on TK-10 renal it was 46.8%; with ACHN renal, 57.2%; in the experiment with CAKI-1 renal, 92.2%. Further, the values for the growth with A498 renal, with CCRF-CEM leukemia and with MOLT-4 leukemia were 75.9%, 46.5% and 45.5%, respectively.

`CC1=C(C(=O)OCC2CCN(C(=O)OC(C)(C)C)CC2)[C@@H](c2cccc(C#N)c2)C2=C(CC(C)(C)CC2=O)N1`: the growth in the experiment with EKVX NSCLC was 63.7%; in the experiment with SN12C renal it was 42.7%; with UO-31 renal, 42.1%; in the experiment with TK-10 renal, 68.5%; in the experiment with ACHN renal, 38.5%; with CAKI-1 renal, 38.4%. The growth was 75.3% with A498 renal, 36.8% in the experiment with CCRF-CEM leukemia and 12.5% with MOLT-4 leukemia.

`O=C(c1ccccc1)N(CCc1ccc(Cl)cc1)C(=S)N(C(=O)c1ccccc1)c1ccccc1`: the growth with EKVX NSCLC is 102%; in the experiment with SN12C renal, 100%; with UO-31 renal, 81.7%; in the experiment on TK-10 renal, 97.4%; in the experiment on ACHN renal, 110%; in the experiment with CAKI-1 renal it was 96.9%. Besides, the growth in the experiment on A498 renal was 92.3%; in the experiment with CCRF-CEM leukemia it was 8.54% (active); in the experiment with MOLT-4 leukemia, 28.7%.

Turning to `O=c1oc2ccc(Br)cc2c(=O)n1-c1ccc(I)cc1F`, the growth with EKVX NSCLC was 12.5%; in the experiment on SN12C renal it was -1.37% (active); in the experiment on UO-31 renal, 7.32% (active); in the experiment on TK-10 renal, 7.64% (active); with ACHN renal, 3.46% (active); with CAKI-1 renal, -8.71% (active). Further, the results for the growth in the experiment on A498 renal, in the experiment on CCRF-CEM leukemia and in the experiment on MOLT-4 leukemia were -70.2% (active), 7.41% (active) and -26.3% (active), respectively.

`O=C(Nc1ccc(I)cc1F)c1cc(Cl)ccc1O`: the growth was 7.55% (active) with EKVX NSCLC; 2.43% (active) in the experiment with SN12C renal; 9.04% (active) with UO-31 renal; 10.5% in the experiment on TK-10 renal; 6.15% (active) in the experiment with ACHN renal; -12% (active) in the experiment with CAKI-1 renal. Also, the growth with A498 renal was -64.4% (active); in the experiment on CCRF-CEM leukemia, 7.89% (active); in the experiment with MOLT-4 leukemia, -30.5% (active).

Consider `CC[C@]1(O)C[C@@H]2CN(CCc3c([nH]c4ccccc34)[C@@](C(=O)OC)(c3cc4c(cc3OC)N(C)[C@H]3[C@@](O)(C(=O)OC)[C@H](OC(C)=O)[C@]5(CC)C=CCN6CC[C@]43[C@@H]65)C2)C1`, for which the growth was 38.8% in the experiment on EKVX NSCLC; 27% with SN12C renal; 41.6% in the experiment on UO-31 renal; 45.5% in the experiment with TK-10 renal; 30.1% in the experiment on ACHN renal; 4.83% (active) in the experiment on CAKI-1 renal. Moreover, the growth is -12.5% (active) in the experiment with A498 renal, 13.8% in the experiment with CCRF-CEM leukemia and 26.5% in the experiment on MOLT-4 leukemia.

As to `COC(=O)/C(CCC=C(C)C)=C1\[C@@H](OC(C)=O)C[C@@]2(C)[C@H]1CC(=O)N[C@H]1[C@@]3(C)CCNC(=O)[C@@H](C)[C@@H]3CC[C@@]12C`, the growth with EKVX NSCLC is 98%; in the experiment with SN12C renal, 98.9%; with UO-31 renal, 81.9%; in the experiment on TK-10 renal, 99.5%; in the experiment with ACHN renal it was 101%; in the experiment with CAKI-1 renal it was 95.5%. In addition, the results for the growth in the experiment on A498 renal, in the experiment with CCRF-CEM leukemia and with MOLT-4 leukemia were 109%, 104% and 99.5%, respectively.

Take `N[C@@H](CC/[N+]([O-])=N/O)C(=O)O`: the growth in the experiment with EKVX NSCLC was 89.3%; in the experiment on SN12C renal it was 101%; in the experiment with UO-31 renal, 94.9%; in the experiment on TK-10 renal, 104%; in the experiment with ACHN renal, 105%; in the experiment on CAKI-1 renal it was 97.6%. The growth in the experiment with A498 renal was 111%; in the experiment with CCRF-CEM leukemia it was 105%; in the experiment on MOLT-4 leukemia, 104%.

`COc1ccc(-c2c(-c3ccc(OC)c(O)c3)cnc3ncnn23)cc1`: the growth in the experiment on EKVX NSCLC is 98.1%; in the experiment with SN12C renal it was 105%; with UO-31 renal, 94.1%; with TK-10 renal, 98%; in the experiment with ACHN renal it was 105%; with CAKI-1 renal, 95.1%. Besides, the growth was 91.9% with A498 renal, 102% in the experiment with CCRF-CEM leukemia and 100% in the experiment on MOLT-4 leukemia.

As for `O=C(Nc1ccc(Cl)cc1F)c1cc(I)ccc1O`, the growth with EKVX NSCLC is 77%; in the experiment on SN12C renal it was 29.5%; in the experiment on UO-31 renal it was 34%; in the experiment on TK-10 renal, 15.8%; in the experiment with ACHN renal, 34.3%; in the experiment on CAKI-1 renal it was 22.8%. For the same compound, the growth with A498 renal was -28.2% (active); with CCRF-CEM leukemia, 29.9%; in the experiment with MOLT-4 leukemia, 31.7%.

For `CC1=C(C(=O)OCC2CCN(C(=O)OC(C)(C)C)CC2)[C@H](c2cccc(Br)c2)C2=C(CC(C)(C)CC2=O)N1`, the growth was 49.4% with EKVX NSCLC; 31.2% with SN12C renal; 31.2% in the experiment on UO-31 renal; 38.9% in the experiment on TK-10 renal; 27.9% in the experiment on ACHN renal; 26.6% in the experiment with CAKI-1 renal. Moreover, the growth is 49.5% in the experiment with A498 renal, 17.9% with CCRF-CEM leukemia and 4.54% (active) with MOLT-4 leukemia.

In the case of `Cn1c(/C=C(\C#N)c2ccccc2)nc2c(N3CCOCC3)nc(Cl)nc21`, the growth was -72.4% (active) with EKVX NSCLC; -58.6% (active) with SN12C renal; -100% (active) with UO-31 renal; -63.6% (active) with TK-10 renal; -96.2% (active) in the experiment with ACHN renal; -96.9% (active) with CAKI-1 renal. For the same compound, the growth in the experiment on A498 renal was 2.31% (active); in the experiment with CCRF-CEM leukemia it was 2.94% (active); with MOLT-4 leukemia, -12.4% (active).

As for `CN1CCN(Cc2ccc(NC(=O)c3[nH]ncc3Nc3cc(OC4CCCC4)ncn3)cc2)CC1`, the growth in the experiment with EKVX NSCLC is 60.1%; in the experiment with SN12C renal, 24.9%; in the experiment with UO-31 renal, 25.8%; with TK-10 renal, 88.3%; in the experiment with ACHN renal it was 8.8% (active); in the experiment on CAKI-1 renal it was 19.2%. The growth is 49.6% with A498 renal, 5.67% (active) with CCRF-CEM leukemia, 5.56% (active) in the experiment with MOLT-4 leukemia and 4.42% (active) in the experiment with SR leukemia.
